Measured values: the supplement of paper PMC12669032

Tests used:
Assay in all cases: growth AUC relative to DMSO control (median of replicates) (fraction); higher = more growth (less inhibition), active = hit call of the paper
Settings in all cases: 20 µM; 24 h;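 active = AUC reduced over 20% with Padj below 0.05 in at least 2 of 3 replicates; inactive = otherwise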
[1] = system: Akkermansia muciniphila
In short: (§1)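 In round-bottom 96-well plates sealed with pierced gas-permeable seals, gut bacterial monocultures in mGAM were grown anaerobically at 37 °C from OD600 0.05 with 20 µM compound (1% DMSO). OD600 readings were taken hourly for 24 h, and the minimum OD was set to 0. Area under the growth curve was then normalised to the plate median of solvent-only wells, or to row and column medians on the industrial chemical plate. The value given is the median of three biological replicates grown on separate days.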

[2] = system: Bacteroides caccae
In short: as §1

[3] = system: Bacteroides clarus
In short: as §1

[4] = system: Bacteroides dorei
In short: as §1

[5] = system: Bacteroides stercoris
In short: as §1

[6] = system: Bacteroides thetaiotaomicron
In short: as §1

[7] = system: Bacteroides uniformis
In short: as §1

[8] = system: Bifidobacterium longum subsp. longum
In short: as §1

[9] = system: Clostridium difficile
In short: as §1

[10] = system: Collinsella aerofaciens
In short: as §1

[11] = system: Coprococcus comes
In short: as §1

[12] = system: Escherichia coli ED1a
In short: as §1

[13] = system: Escherichia coli IAI1
In short: as §1

[14] = system: Eubacterium rectale
In short: as §1

[15] = system: Fusobacterium nucleatum subsp. animalis
In short: as §1

[16] = system: Lactobacillus gasseri
In short: as §1

[17] = system: Lactobacillus paracasei
In short: as §1

[18] = system: Odoribacter splanchnicus
In short: as §1

[19] = system: Parabacteroides distasonis
In short: as §1

[20] = system: Parabacteroides merdae
In short: as §1

Measured: growth AUC

CCNc1nc(NC(C)(C)C)nc(SC)n1
inactive: [1] 1.02 | [2] 0.947 | [3] 0.94 | [4] 0.871 | [5] 1.07 | [6] 0.728 | [7] 0.905 | [8] 0.915 | [9] 0.967 | [10] 1 | [11] 0.969 | [12] 0.987 | [13] 0.986 | [14] 0.956 | [15] 1.06 | [16] 1.1 | [17] 1.08 | [18] 0.876 | [19] 0.936 | [20] 0.947

COc1cnc(OC)n2nc(NS(=O)(=O)c3c(OCC(F)F)cccc3C(F)(F)F)nc12
inactive: [1] 0.962 | [2] 1.03 | [3] 1.01 | [4] 0.993 | [5] 0.991 | [6] 1.01 | [7] 1.01 | [8] 0.994 | [9] 0.993 | [10] 0.991 | [11] 1.01 | [12] 1.01 | [13] 1.02 | [14] 0.954 | [15] 0.96 | [16] 1.08 | [17] 0.965 | [18] 1.01 | [19] 1.01 | [20] 1.01

C#CCN1C(=O)COc2cc(F)c(N3C(=O)C4=C(CCCC4)C3=O)cc21
inactive: [1] 1.23 | [2] 1.01 | [3] 0.994 | [4] 0.931 | [5] 1 | [6] 1 | [7] 0.959 | [8] 1.02 | [9] 0.929 | [10] 0.944 | [11] 1.01 | [12] 0.98 | [13] 0.984 | [14] 1.09 | [15] 0.944 | [16] 0.883 | [17] 0.934 | [18] 0.948 | [19] 0.855 | [20] 0.958

CNC(=O)/C(=N/OC)c1ccccc1Oc1ccccc1
inactive: [1] 0.883 | [2] 1.01 | [3] 0.972 | [4] 0.982 | [5] 1.02 | [6] 0.975 | [7] 0.997 | [8] 0.942 | [9] 1 | [10] 0.998 | [11] 0.989 | [12] 1 | [13] 0.997 | [14] 0.977 | [15] 0.968 | [16] 1.04 | [17] 1.05 | [18] 0.992 | [19] 0.995 | [20] 0.997

BrCCBr
inactive: [1] 1.11 | [2] 0.998 | [3] 1.01 | [4] 1.02 | [5] 1.17 | [6] 0.987 | [7] 1 | [8] 1.03 | [9] 0.997 | [10] 0.995 | [11] 1.03 | [12] 1.03 | [13] 1.01 | [14] 1.06 | [15] 1.01 | [16] 1.03 | [17] 1 | [18] 1.06 | [19] 1.04 | [20] 0.99

C#CC(C)(C)NC(=O)c1cc(Cl)cc(Cl)c1
inactive: [1] 1.06 | [2] 0.964 | [3] 0.949 | [4] 0.956 | [5] 0.88 | [6] 0.932 | [7] 0.96 | [8] 0.987 | [9] 0.948 | [10] 0.936 | [11] 1 | [12] 0.984 | [13] 0.963 | [14] 1.04 | [15] 0.95 | [16] 0.91 | [17] 1.03 | [18] 1.06 | [19] 1.01 | [20] 1.01

CC(C)NC(=O)N1CC(=O)N(c2cc(Cl)cc(Cl)c2)C1=O
inactive: [1] 0.919 | [2] 0.969 | [3] 0.989 | [4] 1.01 | [5] 1.1 | [6] 1.01 | [7] 0.967 | [8] 1.01 | [9] 1.04 | [10] 1.05 | [11] 1.01 | [12] 1.03 | [13] 0.983 | [14] 0.995 | [15] 0.948 | [16] 1.09 | [17] 0.991 | [18] 1 | [19] 0.979 | [20] 1

CCN(Cc1ccc(Cl)nc1)/C(=C/[N+](=O)[O-])NC
inactive: [1] 0.913 | [2] 0.991 | [3] 0.991 | [4] 0.975 | [5] 0.939 | [6] 0.972 | [7] 1.01 | [8] 0.983 | [9] 0.981 | [10] 0.976 | [11] 0.959 | [12] 1.04 | [13] 0.987 | [14] 0.948 | [15] 0.928 | [16] 0.966 | [17] 0.992 | [18] 0.95 | [19] 1.04 | [20] 0.989

CN=C=S
inactive: [1] 0.945 | [2] 1.01 | [3] 0.977 | [4] 0.988 | [5] 1.07 | [6] 1 | [7] 1 | [8] 1.05 | [9] 1.01 | [10] 1.02 | [11] 1 | [12] 1 | [13] 1.01 | [14] 0.972 | [15] 0.977 | [16] 0.962 | [17] 1.04 | [18] 1.06 | [19] 1.08 | [20] 1

CC1(C)[C@H](C=C(Cl)Cl)[C@H]1C(=O)OCc1c(F)c(F)cc(F)c1F
inactive: [1] 0.957 | [2] 1.02 | [3] 0.992 | [4] 1.07 | [5] 1.03 | [6] 0.993 | [7] 1.04 | [8] 0.954 | [9] 1.08 | [10] 1 | [11] 1 | [12] 1.01 | [13] 1.03 | [14] 0.957 | [15] 1.04 | [16] 1.02 | [17] 0.947 | [18] 1.02 | [19] 0.999 | [20] 0.989

COC(=O)C(Cl)Cl
inactive: [1] 1 | [2] 0.968 | [3] 0.992 | [4] 1 | [5] 1.06 | [6] 1.02 | [7] 0.971 | [8] 0.957 | [9] 0.997 | [10] 0.991 | [11] 0.986 | [12] 1 | [13] 0.989 | [14] 1 | [15] 1.07 | [16] 0.919 | [17] 0.938 | [18] 1.01 | [19] 0.998 | [20] 1

CC(Oc1cc(Cl)c(Cl)cc1Cl)C(=O)O (stereo not given)
inactive: [1] 0.958 | [2] 1 | [3] 0.949 | [4] 0.979 | [5] 0.973 | [6] 0.99 | [7] 0.987 | [8] 0.787 | [9] 1.02 | [10] 1.01 | [11] 0.987 | [12] 0.978 | [13] 0.953 | [14] 0.964 | [15] 0.889 | [16] 1.04 | [17] 1 | [18] 1.02 | [19] 0.955 | [20] 0.986

Cc1cc(C(C#N)c2ccc(Cl)cc2)c(Cl)cc1NC(=O)c1cc(I)cc(I)c1O (stereo not given)
active: [2] 0.184 | [3] 0.0125 | [4] 0.0106 | [5] 0.00703 | [6] 0.0104 | [7] 0.0176 | [8] 0.121 | [9] 0.00624 | [10] 0.0767 | [11] 0.275 | [14] 0.072 | [15] 0.702 | [16] 0.0202 | [17] 0.0904 | [18] 0.017 | [19] 0.0201 | [20] 0.00673
inactive: [1] 0.866 | [12] 0.958 | [13] 0.953

CCOP(=S)(OCC)SCCSCC
inactive: [1] 0.992 | [2] 1.03 | [3] 1.01 | [4] 0.973 | [5] 1.06 | [6] 1.01 | [7] 0.973 | [8] 1.02 | [9] 0.977 | [10] 0.972 | [11] 1.03 | [12] 1.01 | [13] 1 | [14] 0.971 | [15] 1.09 | [16] 1.02 | [17] 1.1 | [18] 1.02 | [19] 0.991 | [20] 1.01

O=c1oc2ccccc2c(O)c1C1CCCc2ccccc21 (stereo not given)
inactive: [1] 1.15 | [2] 0.938 | [3] 0.916 | [4] 0.926 | [5] 1.09 | [8] 1.09 | [9] 1.02 | [10] 1 | [11] 0.966 | [12] 1.04 | [13] 1.04 | [14] 1.08 | [15] 1.05 | [16] 1 | [17] 0.894 | [18] 0.959 | [19] 0.805 | [20] 0.994
active: [6] 0.796 | [7] 0.701

CC(C)=CC1C(C(=O)OCN2C(=O)C3=C(CCCC3)C2=O)C1(C)C (stereo not given)
inactive: [1] 0.932 | [2] 0.916 | [3] 0.924 | [4] 0.976 | [5] 0.877 | [6] 0.965 | [7] 0.97 | [8] 0.741 | [9] 0.959 | [10] 0.955 | [11] 0.953 | [12] 0.995 | [13] 0.97 | [14] 0.938 | [15] 0.85 | [16] 0.993 | [17] 0.918 | [18] 0.963 | [19] 0.935 | [20] 0.972
